According to PMC7862700, “An all-to-all approach to the identification of sequence-specific readers for epigenetic DNA modifications on cytosine”:

Experiments:
Experiment in all cases: DAPPL (digital affinity profiling via proximity ligation, sequencing); 10 mM Tris-HCl pH 7.5, 50 mM NaCl, 1 mM DTT, 4% glycerol, room temperature, 30 min; GST-TFs on glutathione beads, 16-mer random dsDNA library, 0.1% formaldehyde crosslink after washing; high values mean tight binding
[1] = biological target: T1, FEV (Homo sapiens, UniProt Q99581 1-238); settings: protein: recombinant; tags: N-terminal GST; dsDNA, one strand shown
T1 sequence: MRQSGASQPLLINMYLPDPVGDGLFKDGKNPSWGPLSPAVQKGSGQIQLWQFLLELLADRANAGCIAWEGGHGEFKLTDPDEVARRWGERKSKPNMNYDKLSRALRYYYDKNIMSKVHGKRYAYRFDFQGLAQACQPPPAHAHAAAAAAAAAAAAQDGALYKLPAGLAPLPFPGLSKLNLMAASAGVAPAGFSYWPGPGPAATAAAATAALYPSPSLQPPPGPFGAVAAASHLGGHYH
Summary of the method: (§1)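 Sequencing on an Illumina NextSeq500 followed washing, crosslinking with 0.1% formaldehyde, proximity ligation (BsaI/T4 ligase, 1 h, 37 °C) and PCR amplification of pools that had been incubated for 30 min at room temperature with 200 nmole of a random double-stranded 16-mer DNA library in Tris/NaCl/DTT/glycerol buffer. Each pool held DNA-barcoded human transcription factors, expressed in yeast as GST fusions and captured on glutathione beads, plus a tag-only sample. Binding signal is a hexamer's read frequency for a factor divided by its frequency in the tag-only sample.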

[2] = biological target: ETV5 (Homo sapiens, UniProt P41161 1-510); settings: protein: recombinant; tags: N-terminal GST; dsDNA, one strand shown
Summary of the method: as §1

[3] = biological target: HSF1 (Homo sapiens, UniProt Q00613 1-529); settings: protein: recombinant; tags: N-terminal GST; chain copies: 3; dsDNA, one strand shown
Summary of the method: as §1

[4] = biological target: T2, SPIC (Homo sapiens, UniProt Q8N5J4 1-248); settings: protein: recombinant; tags: N-terminal GST; dsDNA, one strand shown
T2 sequence: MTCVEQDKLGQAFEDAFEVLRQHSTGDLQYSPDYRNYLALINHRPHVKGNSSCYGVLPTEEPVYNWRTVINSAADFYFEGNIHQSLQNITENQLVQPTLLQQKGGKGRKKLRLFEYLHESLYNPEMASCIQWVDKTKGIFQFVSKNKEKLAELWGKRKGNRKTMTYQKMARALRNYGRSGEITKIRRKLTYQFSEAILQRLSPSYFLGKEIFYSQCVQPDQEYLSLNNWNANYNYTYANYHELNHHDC
Summary of the method: as §1

[5] = biological target: ELF4 (Homo sapiens, UniProt Q99607 1-663); settings: protein: recombinant; tags: N-terminal GST; dsDNA, one strand shown
Summary of the method: as §1

[6] = biological target: T3, ELK4 (Homo sapiens, UniProt P28324-2 1-405); settings: protein: recombinant; tags: N-terminal GST; dsDNA, one strand shown
T3 sequence: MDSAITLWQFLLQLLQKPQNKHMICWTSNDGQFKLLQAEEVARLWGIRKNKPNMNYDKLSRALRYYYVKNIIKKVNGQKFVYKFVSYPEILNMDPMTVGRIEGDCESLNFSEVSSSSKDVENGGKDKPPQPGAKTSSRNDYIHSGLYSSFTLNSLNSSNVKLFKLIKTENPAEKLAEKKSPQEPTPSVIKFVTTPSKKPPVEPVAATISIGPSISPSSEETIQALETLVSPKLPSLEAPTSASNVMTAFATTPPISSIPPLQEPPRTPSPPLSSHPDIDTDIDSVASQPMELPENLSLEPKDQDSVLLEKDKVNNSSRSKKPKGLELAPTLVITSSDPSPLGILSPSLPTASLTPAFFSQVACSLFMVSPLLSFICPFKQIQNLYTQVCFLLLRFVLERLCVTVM
Summary of the method: as §1

[7] = biological target: T4, ETV2 (Homo sapiens, UniProt O00321 1-342); settings: protein: recombinant; tags: N-terminal GST; dsDNA, one strand shown
T4 sequence: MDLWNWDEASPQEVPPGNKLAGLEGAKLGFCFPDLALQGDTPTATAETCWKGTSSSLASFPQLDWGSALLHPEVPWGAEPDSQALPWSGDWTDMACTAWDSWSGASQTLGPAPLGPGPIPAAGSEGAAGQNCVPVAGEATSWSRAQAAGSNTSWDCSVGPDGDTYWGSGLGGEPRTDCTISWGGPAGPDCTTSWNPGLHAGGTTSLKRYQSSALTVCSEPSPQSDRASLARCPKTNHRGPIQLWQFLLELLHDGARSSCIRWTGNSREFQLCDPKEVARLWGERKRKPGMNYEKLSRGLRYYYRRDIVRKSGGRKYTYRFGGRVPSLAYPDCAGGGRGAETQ
Summary of the method: as §1

[8] = biological target: T5, ELF3 (Homo sapiens, UniProt P78545 1-371); settings: protein: recombinant; tags: N-terminal GST; dsDNA, one strand shown
T5 sequence: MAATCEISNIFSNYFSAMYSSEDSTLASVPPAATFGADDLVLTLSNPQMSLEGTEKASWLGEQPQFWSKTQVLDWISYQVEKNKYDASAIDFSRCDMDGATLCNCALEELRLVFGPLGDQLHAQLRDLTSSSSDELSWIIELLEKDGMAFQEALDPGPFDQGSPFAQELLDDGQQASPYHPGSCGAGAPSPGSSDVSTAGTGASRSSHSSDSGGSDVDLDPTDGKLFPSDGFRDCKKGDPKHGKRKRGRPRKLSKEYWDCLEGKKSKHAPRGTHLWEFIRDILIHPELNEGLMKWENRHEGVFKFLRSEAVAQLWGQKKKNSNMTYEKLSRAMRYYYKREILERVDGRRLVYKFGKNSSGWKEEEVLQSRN
Summary of the method: as §1

[9] = biological target: CRX (Homo sapiens, UniProt O43186 1-299); settings: protein: recombinant; tags: N-terminal GST; dsDNA, one strand shown
Summary of the method: as §1

[10] = biological target: ETV1 (Homo sapiens, UniProt P50549 1-477); settings: protein: recombinant; tags: N-terminal GST; dsDNA, one strand shown
Summary of the method: as §1

Sequence of HSF1 (Q00613 whole entry): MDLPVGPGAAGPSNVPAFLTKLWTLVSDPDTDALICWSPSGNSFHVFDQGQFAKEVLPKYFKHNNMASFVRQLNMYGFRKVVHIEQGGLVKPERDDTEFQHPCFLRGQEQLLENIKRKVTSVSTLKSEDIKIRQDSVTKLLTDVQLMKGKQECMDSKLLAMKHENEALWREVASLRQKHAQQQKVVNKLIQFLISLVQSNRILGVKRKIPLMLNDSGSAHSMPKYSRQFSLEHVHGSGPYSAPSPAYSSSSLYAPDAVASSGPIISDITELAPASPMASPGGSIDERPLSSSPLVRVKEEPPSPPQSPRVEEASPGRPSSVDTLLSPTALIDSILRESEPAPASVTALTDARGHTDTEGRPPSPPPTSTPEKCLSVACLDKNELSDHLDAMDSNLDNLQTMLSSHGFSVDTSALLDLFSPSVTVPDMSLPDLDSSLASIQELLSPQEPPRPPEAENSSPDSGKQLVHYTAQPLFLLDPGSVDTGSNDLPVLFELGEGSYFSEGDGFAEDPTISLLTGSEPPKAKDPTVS
Sequence of ETV5 (P41161 whole entry): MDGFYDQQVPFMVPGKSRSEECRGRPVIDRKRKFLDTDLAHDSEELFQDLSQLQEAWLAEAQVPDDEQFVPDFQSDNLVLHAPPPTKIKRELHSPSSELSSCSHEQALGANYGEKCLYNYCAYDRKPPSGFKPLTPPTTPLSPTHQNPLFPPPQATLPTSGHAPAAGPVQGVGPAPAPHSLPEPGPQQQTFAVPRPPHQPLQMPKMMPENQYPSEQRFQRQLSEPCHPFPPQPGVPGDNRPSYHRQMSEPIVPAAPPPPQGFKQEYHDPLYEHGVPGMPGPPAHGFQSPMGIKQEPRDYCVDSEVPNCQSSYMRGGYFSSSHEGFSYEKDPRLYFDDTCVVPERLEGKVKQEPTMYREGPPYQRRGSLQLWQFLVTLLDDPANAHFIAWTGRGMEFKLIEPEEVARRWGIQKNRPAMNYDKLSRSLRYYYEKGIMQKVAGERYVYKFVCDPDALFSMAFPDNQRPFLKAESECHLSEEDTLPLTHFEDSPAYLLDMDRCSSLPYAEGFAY
Sequence of ELF4 (Q99607 whole entry): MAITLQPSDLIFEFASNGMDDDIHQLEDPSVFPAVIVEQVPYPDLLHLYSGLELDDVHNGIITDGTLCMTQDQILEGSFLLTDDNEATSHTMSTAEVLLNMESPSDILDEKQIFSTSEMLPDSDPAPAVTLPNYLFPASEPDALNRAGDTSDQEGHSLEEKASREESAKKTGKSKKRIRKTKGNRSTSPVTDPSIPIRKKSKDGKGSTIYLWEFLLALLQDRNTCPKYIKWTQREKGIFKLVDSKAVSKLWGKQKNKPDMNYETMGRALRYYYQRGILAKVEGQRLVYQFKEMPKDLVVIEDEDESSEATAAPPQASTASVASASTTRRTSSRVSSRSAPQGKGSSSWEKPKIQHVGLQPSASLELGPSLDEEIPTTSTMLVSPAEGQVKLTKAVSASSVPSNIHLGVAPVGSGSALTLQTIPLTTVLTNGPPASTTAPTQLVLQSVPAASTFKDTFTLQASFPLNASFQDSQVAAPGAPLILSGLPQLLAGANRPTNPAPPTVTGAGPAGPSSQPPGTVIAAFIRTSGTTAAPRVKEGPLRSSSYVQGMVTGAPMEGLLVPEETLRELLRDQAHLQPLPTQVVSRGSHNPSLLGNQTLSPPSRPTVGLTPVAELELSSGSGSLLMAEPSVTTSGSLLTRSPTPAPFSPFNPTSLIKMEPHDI
Sequence of ETV1 (P50549 whole entry): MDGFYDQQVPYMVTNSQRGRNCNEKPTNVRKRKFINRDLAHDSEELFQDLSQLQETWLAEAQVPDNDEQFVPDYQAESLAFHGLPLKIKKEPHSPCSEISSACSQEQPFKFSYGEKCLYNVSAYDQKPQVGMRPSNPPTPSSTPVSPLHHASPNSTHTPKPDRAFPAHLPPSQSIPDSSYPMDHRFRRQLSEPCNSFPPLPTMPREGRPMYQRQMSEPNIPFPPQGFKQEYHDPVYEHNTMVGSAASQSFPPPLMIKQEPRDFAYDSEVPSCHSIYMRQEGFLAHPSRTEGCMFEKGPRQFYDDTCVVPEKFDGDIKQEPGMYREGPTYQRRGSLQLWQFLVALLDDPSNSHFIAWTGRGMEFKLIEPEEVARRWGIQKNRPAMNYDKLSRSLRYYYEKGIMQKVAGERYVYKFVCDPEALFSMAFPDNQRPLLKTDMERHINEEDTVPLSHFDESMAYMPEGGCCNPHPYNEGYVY
Sequence of CRX (O43186 whole entry): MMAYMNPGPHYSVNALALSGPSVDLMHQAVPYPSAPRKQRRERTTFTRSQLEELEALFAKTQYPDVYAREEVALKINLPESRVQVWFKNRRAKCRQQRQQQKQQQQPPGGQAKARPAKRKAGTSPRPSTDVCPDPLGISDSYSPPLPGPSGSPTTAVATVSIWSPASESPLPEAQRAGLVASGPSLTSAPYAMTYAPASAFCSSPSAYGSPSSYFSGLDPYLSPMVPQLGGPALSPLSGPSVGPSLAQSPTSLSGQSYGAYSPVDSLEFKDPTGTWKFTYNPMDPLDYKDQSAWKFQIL

| Sequence | binding signal [1] | binding signal [2] | binding signal [3] | binding signal [4] | binding signal [5] | binding signal [6] | binding signal [7] | binding signal [8] | binding signal [9] | binding signal [10] |
| --- | --- | --- | --- | --- | --- | --- | --- | --- | --- | --- |
| CACTAA | 1.12 fold enrichment (6-mer frequency, TF over GST control) | 1.13 fold enrichment (6-mer frequency, TF over GST control) | 1.29 fold enrichment (6-mer frequency, TF over GST control) | 1.25 fold enrichment (6-mer frequency, TF over GST control) | 1.2 fold enrichment (6-mer frequency, TF over GST control) | 1.2 fold enrichment (6-mer frequency, TF over GST control) | 1.2 fold enrichment (6-mer frequency, TF over GST control) | 1.3 fold enrichment (6-mer frequency, TF over GST control) | 1.67 fold enrichment (6-mer frequency, TF over GST control) | 1.12 fold enrichment (6-mer frequency, TF over GST control) |
| TTTGCG | 1.13 fold enrichment (6-mer frequency, TF over GST control) | 1.29 fold enrichment (6-mer frequency, TF over GST control) | 1.3 fold enrichment (6-mer frequency, TF over GST control) | 1.37 fold enrichment (6-mer frequency, TF over GST control) | 1.21 fold enrichment (6-mer frequency, TF over GST control) | 1.03 fold enrichment (6-mer frequency, TF over GST control) | 1.13 fold enrichment (6-mer frequency, TF over GST control) | 1.3 fold enrichment (6-mer frequency, TF over GST control) | 1.31 fold enrichment (6-mer frequency, TF over GST control) | 1.34 fold enrichment (6-mer frequency, TF over GST control) |
| AAAGCA | 1.07 fold enrichment (6-mer frequency, TF over GST control) | 1.06 fold enrichment (6-mer frequency, TF over GST control) | 1.04 fold enrichment (6-mer frequency, TF over GST control) | 1.01 fold enrichment (6-mer frequency, TF over GST control) | 1.09 fold enrichment (6-mer frequency, TF over GST control) | 1.14 fold enrichment (6-mer frequency, TF over GST control) | 1.11 fold enrichment (6-mer frequency, TF over GST control) | 1.02 fold enrichment (6-mer frequency, TF over GST control) | 1.06 fold enrichment (6-mer frequency, TF over GST control) | 1.06 fold enrichment (6-mer frequency, TF over GST control) |
| AAATGT | 1.27 fold enrichment (6-mer frequency, TF over GST control) | 1.28 fold enrichment (6-mer frequency, TF over GST control) | 1.19 fold enrichment (6-mer frequency, TF over GST control) | 1.25 fold enrichment (6-mer frequency, TF over GST control) | 1.27 fold enrichment (6-mer frequency, TF over GST control) | 1.4 fold enrichment (6-mer frequency, TF over GST control) | 1.36 fold enrichment (6-mer frequency, TF over GST control) | 1.54 fold enrichment (6-mer frequency, TF over GST control) | 1.04 fold enrichment (6-mer frequency, TF over GST control) | 1.39 fold enrichment (6-mer frequency, TF over GST control) |
| AATGTA | 1.12 fold enrichment (6-mer frequency, TF over GST control) | 1.11 fold enrichment (6-mer frequency, TF over GST control) | 1.16 fold enrichment (6-mer frequency, TF over GST control) | 1.12 fold enrichment (6-mer frequency, TF over GST control) | 1.11 fold enrichment (6-mer frequency, TF over GST control) | 1.32 fold enrichment (6-mer frequency, TF over GST control) | 1.32 fold enrichment (6-mer frequency, TF over GST control) | 1.16 fold enrichment (6-mer frequency, TF over GST control) | 1.1 fold enrichment (6-mer frequency, TF over GST control) | 1.23 fold enrichment (6-mer frequency, TF over GST control) |
| ATGTCT | 1.27 fold enrichment (6-mer frequency, TF over GST control) | 1.36 fold enrichment (6-mer frequency, TF over GST control) | 1.17 fold enrichment (6-mer frequency, TF over GST control) | 1.27 fold enrichment (6-mer frequency, TF over GST control) | 1.28 fold enrichment (6-mer frequency, TF over GST control) | 1.07 fold enrichment (6-mer frequency, TF over GST control) | 1.26 fold enrichment (6-mer frequency, TF over GST control) | 1.08 fold enrichment (6-mer frequency, TF over GST control) | 1.18 fold enrichment (6-mer frequency, TF over GST control) | 1.23 fold enrichment (6-mer frequency, TF over GST control) |
| CGATGG | 1.23 fold enrichment (6-mer frequency, TF over GST control) | 1.28 fold enrichment (6-mer frequency, TF over GST control) | 1.36 fold enrichment (6-mer frequency, TF over GST control) | 1.31 fold enrichment (6-mer frequency, TF over GST control) | 1.36 fold enrichment (6-mer frequency, TF over GST control) | 1.46 fold enrichment (6-mer frequency, TF over GST control) | 1.34 fold enrichment (6-mer frequency, TF over GST control) | 1.15 fold enrichment (6-mer frequency, TF over GST control) | 1.14 fold enrichment (6-mer frequency, TF over GST control) | 1.41 fold enrichment (6-mer frequency, TF over GST control) |
| CCTCGA | 1.21 fold enrichment (6-mer frequency, TF over GST control) | 1.27 fold enrichment (6-mer frequency, TF over GST control) | 1.75 fold enrichment (6-mer frequency, TF over GST control) | 1.29 fold enrichment (6-mer frequency, TF over GST control) | 1.35 fold enrichment (6-mer frequency, TF over GST control) | 1.38 fold enrichment (6-mer frequency, TF over GST control) | 1.55 fold enrichment (6-mer frequency, TF over GST control) | 1.25 fold enrichment (6-mer frequency, TF over GST control) | 1.26 fold enrichment (6-mer frequency, TF over GST control) | 1.15 fold enrichment (6-mer frequency, TF over GST control) |
